# FUS yeast rescue – FUS proteinopathy suppression in yeast; Potency, µM (titrated, usually from 76.6 µM), actives largely listed as activators; actives 0.24% (n = 390,000); S. cerevisiae FUS-expressing, growth rescue, OD600, 24 h; AID 1347120;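 further: plate controls were DMSO vehicle for no effect and reference control for full effect; nearly all actives have a fitted effect of over 55% in size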
#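 Galactose (2%) drives FUS expression in yeast precultured in raffinose; seeding density OD 0.005. Test compounds incubated 24hr at 30C and 99% humidity before absorbance at 600 nm was measured.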
# TDP43 rescue – TDP-43 toxicity inhibition in yeast; TDP-43 expressing yeast growth rescue, BacTiter-Glo, 24 h; Potency, µM (top dose mostly 46.1 µM), for the others: at the highest dose growth rescue (activation), most hits filed as activators; actives 1.8% (n = 410,000); AID 652104; further: % of control where 0% means no effect; nearly all actives have a fitted effect of over 50% in size
#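 Cell-based yeast growth screen: TDP-43 expression induced in galactose, inoculum OD600=0.02 after raffinose pregrowth to mid-log. Read-out BacTiter-Glo luminescence at 24 hr, 30 deg C; inhibition of toxicity seen as signal increase.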
# aSyn yeast inh – rescues yeast growth from alpha-synuclein toxicity. Potency, µM (top dose mostly 46.1 µM), for inactives: top-dose growth rescue (activation), usual class: activators. Yeast expressing alpha-synuclein, growth rescue, BacTiter-Glo, 24 h. actives 0.14% (n = 370,000); further: % of control where 0% means no effect; nearly all actives have a fitted effect of over 65% in size
#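 Readout is rescue of growth in alpha-synuclein-expressing yeast, so inhibitors of toxicity appear as activators. Growth after 24 hr at 30 deg C in galactose medium is quantified by luminescence.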
# Abeta rescue – A-beta toxicity reversal in yeast; yeast expressing A-beta42, growth rescue, OD600, 48 h; response scale: 0% DMSO, 100% iron-clioquinol control; Potency, µM (titrated, usually from 46.1 µM), usual class: activators; actives 0.063% (n = 410,000); further: nearly all actives have a fitted effect of over 55% in size
#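 Yeast A-beta toxicity model in growth medium with pinned compounds, 48 h at 30 C; growth read as absorbance at 600 nm. Normalized to FeCl3/clioquinol equimolar mix (positive) and DMSO (negative).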
# Starred values were filed as active, the others as inactive; i = inactive; u = inconclusive; x = not tested or not shown. Shown are actives, neighbours in structure and some others; about 2.1% of the full set was active somewhere. The call rests on the fitted dose curve; in most records, active means well fitted curve in the direction sought with a large enough effect; inconclusive means small, poorly fitted or top-dose-only effect, or another doubt; inactive means no such curve, though single readings can be large; an effect the other way counts as inactive or inconclusive. Potency means the concentration at half of the fitted maximal effect.
SMILES,FUS yeast rescue,TDP43 rescue,aSyn yeast inh,Abeta rescue
COc1ccc(CNCC#Cc2ccccc2)c(OC)c1,i,x,x,x
C[C@@H]1CCCCO[C@H](CN(C)Cc2ccc(Cl)c(Cl)c2)[C@H](C)CN([C@@H](C)CO)C(=O)c2cc(NC(=O)Nc3ccc(F)cc3)ccc2O1,35µM*,0%,-6%,i
C=CCN1C(=O)C2(OCCCO2)c2cccc(C)c21,i,24%,0%,i
CCOC(=O)c1c(N)n(CCOC(=O)c2cccs2)c2nc3ccccc3nc12,i,-7%,1%,i
Oc1ccc(Nc2nc(-c3cccnc3)cs2)cc1,i,-15%,-4%,i
Nc1nn(-c2ccccc2)c(N)c1N=Nc1ccccc1,x,u,-13%,i
CCCCCCCCNC(=O)C1CSCCS(=O)(=O)N1Cc1ccccc1 (stereo not drawn),i,x,x,x
CCOC(=O)N1CCN(/[N+]([O-])=N/Oc2ccc(C(F)(F)F)cc2[N+](=O)[O-])CC1,x,x,-14%,x
O=C(Nc1ccc2ccccc2c1)C(C1CC1)n1c(=O)c(-c2cc3ccccc3[nH]2)nc2ccccc21 (stereo not drawn),i,0%,u,i
Cc1cccc(N2CCN(C(=O)Cn3ncc4c3-c3ccccc3OC4)CC2)c1C,u,18µM*,x,i
CCc1ccc(N2CC(c3nc4ccccc4n3Cc3ccccc3C)CC2=O)cc1 (stereo not drawn),u,28µM*,x,i
COc1ccc([C@H]2CC(=O)C=C(c3ccc(Cl)c(C(F)(F)F)c3)C2)cc1OC,u,16µM*,0%,i
CC(=O)c1sc(Nc2cccc(C)c2)nc1C,i,7.1µM*,0%,i
CCCC1CCC2(CC1)CCC2OC(=O)Nc1ccc(C)cc1 (stereo not drawn),i,x,x,x
C=CCN1C(=O)[C@@H](CC(=O)NCCc2ccccc2OC)[C@]2(C(=O)OC)CCCCC=C12,i,x,x,x
CN(C)c1ccc(/C=C/c2nc3ccccc3s2)c(Cl)c1,x,x,-15%,x
Cc1ccc(CSc2nc3c(c(SCC(=O)O)n2)CCCC3)cc1,i,35µM*,8%,i
Cc1ccc(-n2ncc3c(NC4CCCC4)ncnc32)cc1,i,1.3µM*,x,i
Brc1ccccc1-c1nc2c3ccccc3ncn2n1,i,14µM*,-6%,i
O=C(/C=C/c1ccc2c(c1)OCO2)N1CCN(c2ccccc2F)CC1,x,35µM*,5%,i
O=c1[nH]c(=S)[nH]c2c1C(c1ccc(F)cc1)OC(CCC(F)(F)F)C2 (stereo not drawn),i,2%,-1%,i
Fc1ccccc1CSc1nnc(-c2ccccc2)o1,i,11µM*,0%,i
O=C(COC(=O)c1cccs1)Nc1ccccc1[N+](=O)[O-],i,5%,-12%,u
CCc1cc(C(=O)/C=C/c2cc3c(cc2C)OCCO3)c(O)cc1O,x,x,-1%,x
N#C/C(=C/c1ccc(N2CCCCCC2)o1)c1ccc(Cl)cc1,22µM*,-94%,-61%,i
SMILES,FUS yeast rescue,TDP43 rescue,aSyn yeast inh,Abeta rescue
O=C(Nc1ccc(OC(F)F)cc1)c1nc(S(=O)(=O)Cc2ccccc2F)ncc1Cl,x,x,-82%,x
O=CNc1cc(-c2cccc(F)c2)cn2c(-c3ccc(F)cc3)cnc12,i,18µM*,-7%,i
COc1cccc(NC(=O)c2ccccc2OCC(=O)Nc2ccc(Br)cc2)c1,x,x,-16%,x
CC(=O)Nc1ccc(OCc2cccc([N+](=O)[O-])c2)cc1,i,u,5%,i
Cc1c(CCNC(=O)c2ccco2)sc2nc(-c3ccc(F)cc3)nn12,i,u,x,i
Cc1nc(C)c(-c2ccc(SCc3cccc(F)c3)nn2)s1,i,20µM*,-8%,i
CSc1ccc(CNC(=O)C2CCN(c3nnc(-n4cccc4CNc4ccc(C)cc4)s3)CC2)cc1,35µM*,-5%,x,i
Cn1cccc1/C=C(/C#N)C(N)=S,i,0%,-1%,i
CCCN(CCC)C(=O)Cn1c(=O)n(-c2ccc(Cl)c(Cl)c2)c(=O)c2c(C)c(C(=O)N(C)C)sc21,i,12%,x,i
Cc1nc2ccccc2c2nc3ccccc3n12,i,13µM*,u,i
CC(=O)c1cccc(Nc2nc(-c3sc(C)nc3C)cs2)c1,i,11µM*,-6%,i
CCS(=O)(=O)c1ncc(Cl)c(C(=O)N2CCN(c3cccc(Cl)c3)CC2)n1,i,13µM*,x,i
COc1ccccc1-c1nnc2sc(COc3ccc(Cl)cc3)nn12,u,18µM*,29%,i
CC(C)(C)NC(=O)[C@H](c1cccnc1)N(C(=O)c1ccco1)c1ccc(C(C)(C)C)cc1,i,x,x,x
CCN1C(C(=O)c2ccccc2)=C(OC(=O)c2ccc(OC)cc2)c2ccccc2S1(=O)=O,i,10%,x,i
Cc1ccc(CSc2nnc(CCCCCNC(=O)OC(C)(C)C)o2)cc1,u,4%,11%,i
COc1ccc(OC)c(/C=C2\C=Cc3ccccc32)c1,x,x,0%,x
CC(C)C(=O)N1CC[C@H]2[C@H](CCCN2Cc2ccccc2)C1,i,x,x,x
COc1ccccc1NC(=O)N(CCN1CCCC1)Cc1cc2cc(C)ccc2[nH]c1=O,i,-19%,1%,i
O=C(CSc1nnc(SCc2ccc(Cl)cc2)s1)N1CCOCC1,i,22µM*,1%,i
O=C(c1ccco1)N1CCN(c2ncnc3scc(-c4ccc(Cl)cc4)c23)CC1,i,25µM*,4%,i
O=S(=O)(c1ccc2ccccc2c1)N1CCN(c2ccc(O)cc2)CC1,i,11µM*,u,i
O=[N+]([O-])c1cccc(C(=S)N2CCN(c3ccccc3)CC2)c1,x,13µM*,10%,i
CCOC(=O)c1ccc(S(=O)(=O)Nc2cc(C(C)(C)C)no2)cc1,i,13µM*,18%,i
COC(=O)c1ccc(NC(=O)N2CCN(c3nnc(C)c4c(C)n(-c5ccccc5)nc34)CC2)cc1,i,1%,x,i
CC(C)=CC(=O)O[C@@H]1Cc2cc3ccc(=O)oc3cc2OC1(C)C,i,14µM*,8%,i

# Bioassay records (PubChem)
